NPR2 activator – GC-B (human) receptor activation; AID 1920062; HEK293-GC-B cells, CNP EC30, cGMP TR-FRET; 0% at EC30 CNP, 100% saturating CNP; 370,000 compounds, 0.11% hits; activation, % at 10 µM;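 active = activation at 10 µM reaching about 35% in either raw or pattern-adjusted values, limit read from the data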
ADAM10 inh – ADAM10 inhibition, QFRET primary screen. O14672. recombinant ADAM10, EDANS/DABCYL FRET peptide cleavage, 3 h. inhibition, % at 7 µM. 370,000 compounds, 0.62% hits. AID 720582;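 active = inhibition above a per-campaign cutoff equal to the mean of compounds falling between control-based bounds plus 3 SD, cut at about 20% in these data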
FAS TE block – inhibitors of human fatty acid synthase thioesterase domain; recombinant FAS-TE, OMFH fluorogenic substrate, fluorescence endpoint; inhibition, % at 15 µM; 360,000 compounds, 0.67% hits;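 active = compounds whose normalised, plate-corrected inhibition of enzyme fluorescence in the single-dose primary screen is 50% or more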
NPR1 activator – GC-A (human) enzyme activation. P16066. HEK293 GC-A cells, cGMP TR-FRET, EC30 ANP; 0% at EC30 ANP, 100% saturating ANP. activation, % at 10 µM. 370,000 compounds, 0.14% hits; in the data active = activation above about 40%
ADAM17 inh – ADAM17 inhibition, QFRET primary screen; AID 720648; P78536; 370,000 compounds, 0.83% hits; recombinant ADAM17, EDANS/DABCYL FRET peptide cleavage; inhibition, % at 6.95 µM;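 active = inhibition above the mean of compounds lying between control limits plus 3 SD, set per campaign, cut at about 8.5% in these data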
ADAM10 ctr – counter-screen for ADAM17 exosite inhibitors: inhibitors of human ADAM10. inhibition, % at 6.95 µM. recombinant ADAM10, EDANS/DABCYL FRET peptide cleavage, 3 h. 2,900 compounds, 47% hits. shares compounds with ADAM17 inh;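 active = mean inhibition over the triplicate runs exceeds the activity threshold set in the earlier primary screen, cut at about 20% in these data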
ADAM17 confirm – confirmation of inhibitors of human ADAM17. shares compounds with ADAM17 inh. recombinant ADAM17, EDANS/DABCYL QFRET peptide cleavage. inhibition, % at 6.95 µM. 2,900 compounds, 65% hits. AID 743257;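 active = mean inhibition across replicates above the hit cutoff set in the primary screen, cut at about 8.5% in these data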
Numbers stand for hits; - = inactive; . = no result shown; ! = not confirmed by another sample. In the library only some 2% were active in any assay of this set; here they are far more common.

SMILES | NPR2 activator | ADAM10 inh | FAS TE block | NPR1 activator | ADAM17 inh | ADAM10 ctr | ADAM17 confirm
O=S(=O)(Nc1ccc(-c2nnc(SCc3ccc(Cl)cc3)o2)cc1)c1ccccc1 | - | - | - | - | 9.2 | 23 | 14
CC1CCCN(S(=O)(=O)c2ccc(NC(=O)Cn3nnc(-c4ccccc4F)n3)cc2)C1 (centres undefined) | - | - | - | - | 10 | - | 11
COc1ccc(CN(C(=O)c2oc3cc(C)c(C)cc3c2C)C2CCS(=O)(=O)C2)cc1OC (centres undefined) | - | - | - | - | 9.7 | - | 9.4
COc1ccc(Cn2ccc3ccc(-c4ccc5ccn(C(=O)c6ccccc6OC)c5c4)cc32)cc1 | - | - | . | - | - | . | .
COc1ccc(NC(=O)CN(C)C(=O)/C=C/c2cn(-c3ccccc3)nc2-c2ccc(C)cc2)cc1 | - | - | - | - | 13 | - | 10
CC(C)NC(=O)CCn1nnc(-c2cccs2)n1 | - | - | . | - | - | . | .
O=C(C1CCCN(S(=O)(=O)c2cccs2)C1)N1CCN(Cc2ccccc2)CC1 (centres undefined) | - | - | . | - | - | . | .
CCCn1c(-c2cccs2)nc2c1c(=O)[nH]c(=O)n2Cc1ccccc1 | - | - | - | - | - | . | .
CCC/C(O)=C1\C(=O)CCCC1=NC(C)C(=O)O (centres undefined) | - | - | - | - | 10 | - | -
CC(=O)Nc1ccc(S(=O)(=O)NCCSCc2cccc(Cl)c2)cc1 | - | - | - | - | 8.9 | - | -
Cc1ccc(NC(=O)/C=C/c2cccc(C(F)(F)F)c2)cc1 | - | - | - | - | - | . | .
Cc1cc(SCCOc2ccccc2)nc(N)n1 | - | - | - | - | 11.1 | - | -
COc1ccc(-c2csc(N3C(=N)SCC3=O)n2)cc1 | - | - | - | - | - | . | .
CCOc1ccc(N=Nc2c(=O)[nH]n3c(=O)cc(C)[nH]c23)cc1 | - | - | - | - | 10.2 | - | 11.9
Cc1nn(-c2ccccc2)c2sc(C(=O)NC3CCCc4ccccc43)cc12 (centres undefined) | - | - | . | - | - | . | .
CN(c1ccccc1)S(=O)(=O)c1cccc(C(=O)Nc2cccc(C(=O)NC3CC3)c2)c1 | - | - | - | - | 9.2 | - | -
CCC1C(=NO)C(CC)C(c2ccccc2)NC1c1ccccc1 (centres undefined) | - | - | - | - | 17 | - | 10
CC(=C1SC(=S)NC1=O)c1ccccc1 | - | - | - | - | - | . | .
CCCc1cn(-c2ccc3c(c2)[C@]2(CC(=O)N(C)C2c2ccccc2)C(=O)N3CC(C)C)nn1 (some centres undefined) | - | - | . | - | - | . | .
CN(C)S(=O)(=O)c1ccc(NC(=O)CSc2nc3ccccc3n2-c2ccccc2)cc1 | - | - | - | - | - | . | .
COc1cccc(CNC(=O)C2CCN(c3nc(OC)nc(OC)n3)CC2)c1 | - | - | . | - | - | . | .
CCOC(=O)[C@]12CCC=C1N(Cc1ccc(Cl)cc1Cl)C(=O)[C@H](CC(=O)NCc1cccc3ccccc13)C2 | - | - | - | - | - | . | .
Cn1c(SCc2ccccc2Cl)nc(C(F)(F)F)cc1=O | - | - | - | - | - | . | .
CCOc1cccc(OCCOc2ccc(C(=O)c3ccccc3)cc2)c1 | - | - | - | - | 10 | - | 14
Cc1ccc(S(=O)(=O)N2C[C@@H](C)[C@]3(C2)[C@H](O)[C@H](OC(=O)NCc2ccco2)C[C@H]2C(=O)N(c4ccccc4)C(=O)[C@H]23)cc1 | - | - | - | - | - | . | .
COC(=O)C1CN(Cc2cn(Cc3ccc(Cl)cc3)nn2)CCS(=O)(=O)N1Cc1ccc(F)cc1 (centres undefined) | - | - | . | - | - | . | .
COc1ccc(N(C)S(=O)(=O)c2cccc(C(=O)OC(C(=O)Nc3cc(C)cc(C)c3)c3ccccc3)c2)cc1 (centres undefined) | - | - | - | - | 8.6 | - | 13
